From the supplement of paper PMC12067093, “Discovery and optimisation of a covalent ligand for TRIM25 and its application to targeted protein ubiquitination” (Chemical Science, 2025) come the findings set out here.

About 21,000 targets were measured; listed, in parts, are those with the largest changes and a random draw of the rest.

Compound in the assay: Cc1cc(ccc1-c1ccccc1)C(=O)N1CCCN(CC1)C(=O)CCl [compound 10]
As to the kind of experiment: probe-labelled cysteine peptide fold change vs DMSO (competition) (log2 fold change); higher = less target engagement (more negative = stronger competition). Conditions: THP-1, incubation time: 4 h.
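Note: competitive profiling in live THP-1 cells: cysteine peptides tagged with an iodoacetamide desthiobiotin (IA-DTB) probe, intensity after compound treatment relative to DMSO-treated cells.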

Chain of UniProt Q9H2G2 (Q9H2G2 whole entry, looked up): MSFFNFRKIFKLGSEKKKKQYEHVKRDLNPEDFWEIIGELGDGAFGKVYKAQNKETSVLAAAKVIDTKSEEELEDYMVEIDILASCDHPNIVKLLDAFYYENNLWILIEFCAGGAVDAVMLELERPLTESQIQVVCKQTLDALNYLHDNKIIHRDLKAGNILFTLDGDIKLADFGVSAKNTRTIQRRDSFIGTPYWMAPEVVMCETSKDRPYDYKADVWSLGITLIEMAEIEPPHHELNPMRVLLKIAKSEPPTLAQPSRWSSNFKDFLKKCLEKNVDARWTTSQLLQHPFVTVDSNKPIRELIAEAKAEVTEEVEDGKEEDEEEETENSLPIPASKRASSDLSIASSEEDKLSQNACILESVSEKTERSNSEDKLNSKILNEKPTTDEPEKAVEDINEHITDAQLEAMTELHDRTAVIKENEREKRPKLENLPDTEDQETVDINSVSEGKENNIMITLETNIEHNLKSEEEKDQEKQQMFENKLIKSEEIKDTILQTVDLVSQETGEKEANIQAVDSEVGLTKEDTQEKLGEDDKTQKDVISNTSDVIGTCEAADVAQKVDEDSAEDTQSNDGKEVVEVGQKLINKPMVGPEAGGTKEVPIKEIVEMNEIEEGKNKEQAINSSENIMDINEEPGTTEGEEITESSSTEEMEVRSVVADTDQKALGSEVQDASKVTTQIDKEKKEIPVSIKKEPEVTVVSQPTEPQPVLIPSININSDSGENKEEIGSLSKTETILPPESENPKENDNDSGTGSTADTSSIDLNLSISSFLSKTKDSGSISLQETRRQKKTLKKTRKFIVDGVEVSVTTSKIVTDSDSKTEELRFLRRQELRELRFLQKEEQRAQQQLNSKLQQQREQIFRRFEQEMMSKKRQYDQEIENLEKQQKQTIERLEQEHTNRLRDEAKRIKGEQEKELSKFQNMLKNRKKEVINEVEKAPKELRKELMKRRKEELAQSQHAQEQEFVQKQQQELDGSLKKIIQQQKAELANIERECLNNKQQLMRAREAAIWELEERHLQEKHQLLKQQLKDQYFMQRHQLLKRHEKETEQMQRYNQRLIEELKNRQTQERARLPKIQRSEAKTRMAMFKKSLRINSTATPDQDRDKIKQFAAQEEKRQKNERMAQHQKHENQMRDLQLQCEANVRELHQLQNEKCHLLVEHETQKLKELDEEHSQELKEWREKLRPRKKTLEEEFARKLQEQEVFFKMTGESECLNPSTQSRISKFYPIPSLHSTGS
Chain of UniProt Q9BWH6 (Q9BWH6 whole entry): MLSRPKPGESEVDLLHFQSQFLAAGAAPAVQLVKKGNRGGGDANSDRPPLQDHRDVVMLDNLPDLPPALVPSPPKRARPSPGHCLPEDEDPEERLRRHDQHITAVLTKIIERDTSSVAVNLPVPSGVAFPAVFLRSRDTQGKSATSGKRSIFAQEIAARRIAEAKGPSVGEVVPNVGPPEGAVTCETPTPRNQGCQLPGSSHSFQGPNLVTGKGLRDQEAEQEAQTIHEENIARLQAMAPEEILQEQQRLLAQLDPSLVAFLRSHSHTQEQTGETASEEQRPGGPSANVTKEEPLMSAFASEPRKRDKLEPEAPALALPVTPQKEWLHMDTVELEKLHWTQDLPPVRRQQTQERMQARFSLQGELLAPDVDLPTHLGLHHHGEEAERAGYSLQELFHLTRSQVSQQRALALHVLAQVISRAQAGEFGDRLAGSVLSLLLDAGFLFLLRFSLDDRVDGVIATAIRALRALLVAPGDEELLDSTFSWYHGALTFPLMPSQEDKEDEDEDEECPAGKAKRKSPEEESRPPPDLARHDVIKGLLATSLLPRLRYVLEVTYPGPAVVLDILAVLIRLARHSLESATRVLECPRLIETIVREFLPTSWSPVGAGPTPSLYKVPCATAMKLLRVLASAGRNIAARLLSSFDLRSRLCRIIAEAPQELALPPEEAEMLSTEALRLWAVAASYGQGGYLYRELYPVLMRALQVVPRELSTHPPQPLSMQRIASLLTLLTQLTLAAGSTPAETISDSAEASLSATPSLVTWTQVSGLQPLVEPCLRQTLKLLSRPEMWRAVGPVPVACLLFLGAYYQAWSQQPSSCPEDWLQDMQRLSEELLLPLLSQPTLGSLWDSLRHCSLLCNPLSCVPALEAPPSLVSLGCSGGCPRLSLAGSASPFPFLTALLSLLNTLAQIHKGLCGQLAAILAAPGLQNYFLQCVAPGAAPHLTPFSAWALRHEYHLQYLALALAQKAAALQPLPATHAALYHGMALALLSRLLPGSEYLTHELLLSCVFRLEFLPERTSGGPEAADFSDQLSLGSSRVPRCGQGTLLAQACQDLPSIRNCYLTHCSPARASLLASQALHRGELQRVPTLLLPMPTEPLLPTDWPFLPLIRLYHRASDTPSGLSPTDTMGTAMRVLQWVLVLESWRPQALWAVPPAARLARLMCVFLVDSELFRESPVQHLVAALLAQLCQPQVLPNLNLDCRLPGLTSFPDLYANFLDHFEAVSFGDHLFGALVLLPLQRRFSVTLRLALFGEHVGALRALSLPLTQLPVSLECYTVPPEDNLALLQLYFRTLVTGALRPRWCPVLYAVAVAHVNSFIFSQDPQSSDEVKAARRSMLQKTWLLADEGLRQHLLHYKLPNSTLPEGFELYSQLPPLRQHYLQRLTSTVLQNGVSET
Chain of UniProt Q6GMV2 (Q6GMV2 whole entry, looked up): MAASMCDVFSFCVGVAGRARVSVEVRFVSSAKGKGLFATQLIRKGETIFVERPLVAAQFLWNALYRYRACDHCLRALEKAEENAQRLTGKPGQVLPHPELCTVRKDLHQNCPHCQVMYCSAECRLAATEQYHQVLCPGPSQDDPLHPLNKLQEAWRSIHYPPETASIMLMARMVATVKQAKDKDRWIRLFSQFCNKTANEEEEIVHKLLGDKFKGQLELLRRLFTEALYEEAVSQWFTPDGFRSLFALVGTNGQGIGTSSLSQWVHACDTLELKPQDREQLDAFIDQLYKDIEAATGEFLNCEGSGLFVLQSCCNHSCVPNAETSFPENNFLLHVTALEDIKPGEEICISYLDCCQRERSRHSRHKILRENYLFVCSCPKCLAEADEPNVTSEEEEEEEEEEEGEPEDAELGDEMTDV
Chain of UniProt Q9UQE7 (Q9UQE7 whole entry, looked up): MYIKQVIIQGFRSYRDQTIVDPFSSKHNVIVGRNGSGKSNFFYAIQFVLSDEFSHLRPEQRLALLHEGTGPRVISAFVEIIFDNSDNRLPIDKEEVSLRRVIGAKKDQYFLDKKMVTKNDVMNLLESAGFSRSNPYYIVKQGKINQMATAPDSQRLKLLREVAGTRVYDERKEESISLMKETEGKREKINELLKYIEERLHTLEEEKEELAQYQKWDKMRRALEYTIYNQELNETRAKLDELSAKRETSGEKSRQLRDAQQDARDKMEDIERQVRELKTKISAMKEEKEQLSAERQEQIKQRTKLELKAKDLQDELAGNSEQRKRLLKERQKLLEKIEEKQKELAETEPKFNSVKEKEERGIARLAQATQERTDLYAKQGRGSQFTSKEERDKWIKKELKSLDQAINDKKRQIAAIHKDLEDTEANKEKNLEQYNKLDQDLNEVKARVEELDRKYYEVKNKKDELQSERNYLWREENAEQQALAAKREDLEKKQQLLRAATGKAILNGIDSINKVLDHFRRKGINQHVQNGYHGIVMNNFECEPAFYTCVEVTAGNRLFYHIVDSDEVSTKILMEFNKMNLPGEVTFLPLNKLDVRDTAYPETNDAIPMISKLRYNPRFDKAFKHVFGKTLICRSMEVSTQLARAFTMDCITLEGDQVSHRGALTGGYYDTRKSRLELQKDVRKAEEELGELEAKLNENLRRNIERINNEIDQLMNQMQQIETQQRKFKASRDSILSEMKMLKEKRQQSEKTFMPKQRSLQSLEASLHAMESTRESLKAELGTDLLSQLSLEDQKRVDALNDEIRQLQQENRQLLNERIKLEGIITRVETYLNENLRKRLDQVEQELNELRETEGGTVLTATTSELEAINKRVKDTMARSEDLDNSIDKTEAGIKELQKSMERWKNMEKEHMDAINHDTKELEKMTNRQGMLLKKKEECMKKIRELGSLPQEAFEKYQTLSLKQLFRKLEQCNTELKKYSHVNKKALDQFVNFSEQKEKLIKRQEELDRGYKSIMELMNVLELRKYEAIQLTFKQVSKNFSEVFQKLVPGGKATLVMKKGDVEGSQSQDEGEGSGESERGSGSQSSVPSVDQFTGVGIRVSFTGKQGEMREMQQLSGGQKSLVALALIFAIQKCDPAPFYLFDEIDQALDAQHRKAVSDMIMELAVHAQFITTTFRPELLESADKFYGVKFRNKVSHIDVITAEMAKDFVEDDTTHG
Chain of UniProt O75446 (O75446 whole entry, looked up): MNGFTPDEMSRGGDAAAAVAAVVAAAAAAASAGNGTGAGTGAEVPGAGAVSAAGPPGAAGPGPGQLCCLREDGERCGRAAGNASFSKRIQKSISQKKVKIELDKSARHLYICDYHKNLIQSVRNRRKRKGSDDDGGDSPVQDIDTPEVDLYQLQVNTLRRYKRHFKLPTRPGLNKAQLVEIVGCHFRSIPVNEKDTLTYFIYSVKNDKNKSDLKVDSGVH
Chain of UniProt Q9Y512 (Q9Y512 whole entry, looked up): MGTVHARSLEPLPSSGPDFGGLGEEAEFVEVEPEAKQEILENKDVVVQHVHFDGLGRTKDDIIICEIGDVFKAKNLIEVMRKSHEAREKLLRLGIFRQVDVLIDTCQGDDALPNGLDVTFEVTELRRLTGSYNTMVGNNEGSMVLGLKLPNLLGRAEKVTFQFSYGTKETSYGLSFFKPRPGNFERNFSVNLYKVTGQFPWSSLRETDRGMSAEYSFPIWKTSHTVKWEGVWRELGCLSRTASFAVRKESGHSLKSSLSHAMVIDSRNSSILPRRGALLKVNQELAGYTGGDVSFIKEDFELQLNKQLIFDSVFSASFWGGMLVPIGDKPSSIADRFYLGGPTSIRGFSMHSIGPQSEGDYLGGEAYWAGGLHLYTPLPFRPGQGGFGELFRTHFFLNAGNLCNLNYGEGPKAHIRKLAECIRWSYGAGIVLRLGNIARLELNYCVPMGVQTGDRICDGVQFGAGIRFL

On to “SLPI_P03973_51+57_YKKPECQSDWQCPGK (UniProt P03973)”, for which the “probe-labelled cysteine peptide fold change” value is, setting by setting: (10 µM) -0.847; (50 µM) -1.07.

On to “RPL11_P62913_21+25_KLCLNICVGESGDR (UniProt P62913)”, for which the “probe-labelled cysteine peptide fold change” value was -0.0801 (10 µM) and -0.334 (50 µM).

“RPS6_P62753_12_KLNISFPATGCQK (UniProt P62753)”: the “probe-labelled cysteine peptide fold change” value was 0.00268 (10 µM) and 1.18 (50 µM).

Regarding “RPS6KA1_Q15418_432_ETIGVGSYSECKR (UniProt Q15418)”, the “probe-labelled cysteine peptide fold change” value reads like this: (10 µM) -1.06; (50 µM) -2.91.

Turning to “SLC25A5_P05141_257_KGTDIMYTGTLDCWR (UniProt P05141)”, the “probe-labelled cysteine peptide fold change” value was -0.111 (10 µM) and -0.203 (50 µM).

On to “RNF214_Q8ND24_675_LVQPSELHPMACTHVLHK (UniProt Q8ND24)”, for which the “probe-labelled cysteine peptide fold change” value came out at 0.0646 (10 µM) and 0.0132 (50 µM).

As to “SAP30_O75446_184_AQLVEIVGCHFR (UniProt O75446)”, the “probe-labelled cysteine peptide fold change” value is, setting by setting: (10 µM) 0.0105; (50 µM) -0.181.

With “SFSWAP_Q12872_307_CNRLEELMK (UniProt Q12872)”, the “probe-labelled cysteine peptide fold change” value was -0.382 (10 µM) and -1.12 (50 µM).

For “RPS6KA3_P51812_436_EDIGVGSYSVCK<|>RPS6KA2_Q15349_429_EDIGVGSYSVCK (UniProt Q15349+P51812)”, the “probe-labelled cysteine peptide fold change” value runs as follows: (10 µM) -0.569; (50 µM) -1.64.

Turning to “SEC63_Q9UGP8_295_NEPPLTCPYSLK (UniProt Q9UGP8)”, the “probe-labelled cysteine peptide fold change” value by setting is: (10 µM) -0.343; (50 µM) -1.34.

As to “RPUSD2_Q8IZ73_246_LLAENEDVVVVDKPSSIPVHPCGR (UniProt Q8IZ73)”, the “probe-labelled cysteine peptide fold change” value (10 µM) was -0.561 and the “probe-labelled cysteine peptide fold change” value (50 µM) was -1.57.

On to “SMYD5_Q6GMV2_136_LAATEQYHQVLCPGPSQDDPLHPLNK (UniProt Q6GMV2)”, for which the “probe-labelled cysteine peptide fold change” value is -0.0142 (10 µM) and -0.404 (50 µM).

On to “SIN3B_O75182_1138_TLCETVHVHGLPVTR (UniProt O75182)”, for which the “probe-labelled cysteine peptide fold change” value (10 µM) was -0.165 and the “probe-labelled cysteine peptide fold change” value (50 µM) came out at 0.0678.

Take “SATB1_Q01826_173_IQLHSCPK (UniProt Q01826)”: the “probe-labelled cysteine peptide fold change” value runs as follows: (10 µM) -0.0552; (50 µM) -0.188.

On to “RNH1_P13489_323+330_SCSFTAACCSHFSSVLAQNR (UniProt P13489)”, for which the “probe-labelled cysteine peptide fold change” value reads like this: (10 µM) -0.0759; (50 µM) -0.562.

Take “RSBN1_Q5VWQ0_318_DEQLCR (UniProt Q5VWQ0)”: the “probe-labelled cysteine peptide fold change” value reads like this: (10 µM) -0.206; (50 µM) -0.556.

In the case of “SMC3_Q9UQE7_1134_CDPAPFYLFDEIDQALDAQHR (UniProt Q9UQE7)”, the “probe-labelled cysteine peptide fold change” value worked out at 0.416 (10 µM) and 0.52 (50 µM).

On to “RNPEP_Q9H4A4_69_CLEPEGAAELR (UniProt Q9H4A4)”, for which the “probe-labelled cysteine peptide fold change” value runs as follows: (10 µM) 0.063; (50 µM) 0.0983.

On to “SLC25A5_P05141_257_GTDIMYTGTLDCWRK (UniProt P05141)”, for which the “probe-labelled cysteine peptide fold change” value is, setting by setting: (10 µM) -0.0476; (50 µM) -0.127.

As for “RNH1_P13489_30_WAELLPLLQQCQVVR (UniProt P13489)”, the “probe-labelled cysteine peptide fold change” value is, setting by setting: (10 µM) 0.0863; (50 µM) 0.0624.

Turning to “SLX4_Q8IY92_318_CLDEAEK (UniProt Q8IY92)”, the “probe-labelled cysteine peptide fold change” value (10 µM) was -0.0818 and the “probe-labelled cysteine peptide fold change” value (50 µM) came out at 0.0245.

Consider “SAMM50_Q9Y512_403_THFFLNAGNLCNLNYGEGPK (UniProt Q9Y512)”, for which the “probe-labelled cysteine peptide fold change” value reads like this: (10 µM) 0.022; (50 µM) 0.169.

On to “RPLP0_P05388_27_CFIVGADNVGSK (UniProt P05388)”, for which the “probe-labelled cysteine peptide fold change” value by setting is: (10 µM) 0.0238; (50 µM) 0.0907.

“RNF214_Q8ND24_696_FWAQTNTNDTCPFCPTLK (UniProt Q8ND24)”: the “probe-labelled cysteine peptide fold change” value came out at 0.35 (10 µM) and 1.12 (50 µM).

On to “RPP25_Q9BUL9_70_AIVFSGCGR (UniProt Q9BUL9)”, for which the “probe-labelled cysteine peptide fold change” value is 0.319 (10 µM) and -0.143 (50 µM).

Take “SAE1_Q9UBE0_134_VDTEDIEKKPESFFTQFDAVCLTCCSR (UniProt Q9UBE0)”: the “probe-labelled cysteine peptide fold change” value is -0.00481 (10 µM) and -1.27 (50 µM).

Take “SLK_Q9H2G2_1138_DLQLQCEANVR (UniProt Q9H2G2)”: the “probe-labelled cysteine peptide fold change” value by setting is: (10 µM) 0.0336; (50 µM) 0.0461.

For “RTN4IP1_Q8WWV3_130_DVSGVVMECGLDVK (UniProt Q8WWV3)”, the “probe-labelled cysteine peptide fold change” value runs as follows: (10 µM) 0.0949; (50 µM) 0.461.

In the case of “SCAF11_Q99590_506_KLENTGIEANVLCLESEISENILEK (UniProt Q99590)”, the “probe-labelled cysteine peptide fold change” value is, setting by setting: (10 µM) -0.478; (50 µM) 0.011.

As for “SNRNP200_O75643_1278_VVSDRWLSCETQLPVSFR (UniProt O75643)”, the “probe-labelled cysteine peptide fold change” value was -0.0123 (10 µM) and -0.0331 (50 µM).

On to “RNF31_Q96EP0_473_LSAPLPSSCGDPEK (UniProt Q96EP0)”, for which the “probe-labelled cysteine peptide fold change” value reads like this: (10 µM) -0.208; (50 µM) 0.0977.

As to “RPAP1_Q9BWH6_185_GPSVGEVVPNVGPPEGAVTCETPTPR (UniProt Q9BWH6)”, the “probe-labelled cysteine peptide fold change” value runs as follows: (10 µM) 0.902; (50 µM) 1.33.
